These results are taken from PubChem BioAssay AID651681 (Broad Institute, 2012).

The structures appear in SMILES notation. The source made the active and inactive calls.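 The calls were made as follows: active = compound with fitted CDK2 half-maximal potency at or below twice its top tested dose; inconclusive = flat curve near 30 to 70% inhibition, or poor fit; inactive = the rest.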

In the assay the target is Cyclin-dependent kinase 2 (Homo sapiens) + Cyclin-A2 (Homo sapiens) (UniProt P20248+P24941). Description: CDK2/cyclin A inhibitors, off-target check, dose response, selectivity assay for Dyrk1A inhibitor project, biochemical, dry powder, set 3 (AID 651681). Particulars: CDK2/cyclin A ADP-Glo luminescence, histone H1 peptide; series mostly up to 10 µM. (ADP-Glo first removes unused ATP, then detects ADP through luciferase.)
Cyclin-dependent kinase 2 (Homo sapiens) + Cyclin-A2 (Homo sapiens), sequence (P20248 whole entry, looked up, one chain of several): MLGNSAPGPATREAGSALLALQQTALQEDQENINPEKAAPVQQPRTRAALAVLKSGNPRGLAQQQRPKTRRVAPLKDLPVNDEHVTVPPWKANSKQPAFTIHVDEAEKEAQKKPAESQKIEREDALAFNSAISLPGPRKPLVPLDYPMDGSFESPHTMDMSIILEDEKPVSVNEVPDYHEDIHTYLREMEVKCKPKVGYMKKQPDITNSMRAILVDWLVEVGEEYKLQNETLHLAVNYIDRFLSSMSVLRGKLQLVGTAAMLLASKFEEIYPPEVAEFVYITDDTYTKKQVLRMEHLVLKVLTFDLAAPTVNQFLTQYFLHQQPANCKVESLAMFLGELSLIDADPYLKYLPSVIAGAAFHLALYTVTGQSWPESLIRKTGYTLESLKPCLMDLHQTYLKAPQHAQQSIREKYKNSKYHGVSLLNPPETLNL
As to `COc1ccc(OC)c(C2=Nn3c(nnc3-c3ccccn3)SC2)c1`, the result was inactive. For `C=CCn1cnc2scc(-c3ccc(OC)cc3)c2c1=O`, the outcome was inactive. With `COc1ccc(OC)c(CNC(=O)c2sc3ccccc3c2Cl)c1`, the outcome was inactive. Take `Cc1sc(NC(=O)CSCc2ccccc2)nc1-c1ccccc1`: the result was inactive.

With `Cc1ccccc1S(=O)(=O)Cc1ccc(C(=O)NC(C)c2ccc3c(c2)OCCO3)o1` (configuration not stated), the result was inactive. Regarding `Cc1cccc2sc(NC(=O)CN(C)S(=O)(=O)c3ccc(Cl)cc3)nc12`, the outcome was inactive. For the compound `COc1ccc(OC)c(C2=Nn3c(nnc3-c3ccncc3)SC2)c1`, the result was inactive. For the compound `COc1ccc2c(Cl)c(C(N)=O)sc2c1`, the outcome was inactive. The same measure for `Clc1ccc(CSc2nc(Nc3ccc4c(c3)OCO4)c3ccccc3n2)cc1`: “inactive”; for `COc1ccc(C2=Nn3c(nnc3-c3cccnc3)SC2)cc1OC`: “inactive”; for `COc1ccc2nc(NC(=O)C3CCCN(S(=O)(=O)c4cccc5nsnc45)C3)sc2c1` (configuration not stated): “inactive”.

With `COc1ccc2nc(NC(=O)C3CCCN(S(=O)(=O)c4cccc5nonc45)C3)sc2c1` (configuration not stated), the outcome was inactive.

As to `CN(CC(=O)Nc1nccs1)S(=O)(=O)c1ccc(Cl)cc1`, the result was inactive.

With `CN(CC(=O)Nc1nc2ccccc2s1)S(=O)(=O)c1ccccc1`, the outcome was inactive.

Consider `Cc1ccc(S(=O)(=O)N(C)CC(=O)Nc2nc3ccccc3s2)cc1`, for which the result was inactive.

With `Cc1ccc(S(=O)(=O)N(C)CC(=O)Nc2nc3ccc(Cl)cc3s2)cc1C`, the outcome was inactive. For `COc1ccc(OC)c(C2=Nn3c(nnc3-c3ccccc3)SC2)c1`, the outcome was inactive.

Consider `COc1ccc2nc(NC(=O)C3CCN(S(=O)(=O)c4cccnc4)CC3)sc2c1`, for which the outcome was inactive.

`COc1ccc2nc(NC(=O)CN(C)S(=O)(=O)c3ccc(F)cc3)sc2c1`: the outcome was inactive.

Consider `COc1ccc2nc(NC(=O)C3CCCN(S(=O)(=O)c4cccc5cccnc45)C3)sc2c1` (configuration not stated), for which the result was inactive. Consider `CC(C)n1cnc2cc(NCc3cccc4ccccc34)ccc21`, for which the result was inactive. For the compound `COc1ccc(C2=Nn3c(nnc3-c3cccnc3)SC2)cc1`, the result was inactive.
